# U2OS ROS induce = inducers of reactive oxygen species in cancer cells. U2OS ROS induction, H2DCF-DA fluorescence. ROS induction (% of piperlongumine), % at 10 µM. 46,000 compounds, 2% hits; in the data active means ROS induction above about 79%, passing the limit was not always enough;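 further: 0% = DMSO vehicle median and 100% = reference compound median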
# Numbers without * were called inactive. The full list was thinned out, with hits kept by preference.
SMILES,U2OS ROS induce
Cc1ccc2c(c1)c1nc3ccccc3nc1n2CCN1CCOCC1,78.0*
Cc1cc(C)c(C)c(C(=O)COC(=O)c2cc(=O)[nH]c3ccccc23)c1C,-21.5
O=C(CN(C1=NC2CS(=O)(=O)CC2S1)c1ccc(F)cc1)Nc1ccccc1C(F)(F)F (configuration not stated),-8.2
COc1cc(CN2CCCC(C(=O)N3CCCCCC3)C2)ccc1OCc1ccccc1 (configuration not stated),7.8
C[C@H](CO)N1C[C@H](C)[C@@H](CN(C)Cc2ccc(-c3ccccc3)cc2)Oc2ccc(NC(=O)c3ccncc3)cc2C1=O,18.9
C[C@@H]1CCCCO[C@H](CN(C)C(=O)Nc2ccc(C(F)(F)F)cc2)[C@@H](C)CN([C@H](C)CO)C(=O)c2cc(NS(=O)(=O)c3ccc(Cl)cc3)ccc2O1,42.1
COc1ccc(NC(=O)N(C)C[C@@H]2Oc3ccc(NC(=O)NC(C)C)cc3CC(=O)N([C@@H](C)CO)C[C@@H]2C)cc1,-3.2
COc1ccc2c(c1)c(=O)oc1cc(OC(C)C)ccc12,114.2*
O=C(NC1CC1)c1cccc(C(F)(F)F)c1,-2.6
O=c1ccc2cc3c(-c4ccc(F)cc4)coc3cc2o1,21.8
CCc1ccccc1NC(=O)CCSc1nc2n[nH]c(C)c2c(=N)n1-c1cccc(Cl)c1,2.2
CCOC(=O)c1csc(-c2cccs2)n1,-0.9
COC(=O)C1CCCN1S(=O)(=O)c1ccccc1 (configuration not stated),8.6
COc1ccc(-c2nnc3n(Cc4ccccc4)c(=O)c4ccccc4n23)cc1,2.4
COc1ccc([Si](C)(C)[C@@H]2[C@@H](CCO)O[C@]3(C(=O)N(Cc4ccc(N5CCCCC5=O)cc4)c4ccccc43)[C@H]2C)cc1,37.4
C[C@H](CO)N1C[C@H](C)[C@H](CN(C)S(=O)(=O)c2cccs2)Oc2ncc(C#Cc3ccc(C(F)(F)F)cc3)cc2C1=O,110.1*
COC(=O)c1ccc(COc2ccc3c(c2)oc(=O)c2cc(OC)ccc23)o1,29.8
CCOC(=O)CSc1ncc(-c2ccccc2)nn1,-4.5
C=C(CO)C(=O)O[C@H]1C[C@H]2C(=C)C[C@H](OC(=O)C(=C)CO)[C@H]3C(=C)C(=O)O[C@@H]3[C@H]2C1=C,115.3*
O=C(Cc1c[nH]c2ccccc12)NCc1ccccc1,-15.2
C[C@H](CO)N1C[C@H](C)[C@H](CN(C)C(=O)Nc2ccc(F)cc2)Oc2ccc(NC(=O)c3ccncc3)cc2CC1=O,1.2
Cc1cccn2c(=O)c3cc(C(=O)NCC4CCCO4)c(=N)n(C4CCCCC4)c3nc12 (configuration not stated),95.9*
Cc1cc(C(=O)Nc2cccc3c2O[C@H](CN(C)Cc2ccc(Oc4ccccc4)cc2)[C@@H](C)CN([C@@H](C)CO)C3=O)n(C)n1,123.6*
O=S(=O)(NCC1CCN(Cc2cccc(OCCO)c2)CC1)c1ccc(Cl)c(Cl)c1,122.6*
CCOc1ccc(-c2cc(C(=O)NCCCN3CCCCC3)c3ccccc3n2)cc1,54.7
SMILES,U2OS ROS induce
Cc1ccc(S(=O)(=O)Nc2ccc3c(c2)C(=O)N([C@@H](C)CO)C[C@H](C)[C@H](CN(C)C(=O)Nc2ccccc2)O3)cc1,1.5
CC(C)NC(=O)Nc1ccc2c(c1)CC(=O)N([C@@H](C)CO)C[C@H](C)[C@H](CN(C)Cc1ccccc1)O2,-3.3
COCCOC(=O)N1C(=O)[C@@]2(c3cc(C#Cc4ccc(OC)cc4)ccc31)[C@H](c1ccc(O)cc1)N1[C@H](c3ccccc3)[C@H](c3ccccc3)OC(=O)[C@H]1[C@@H]2C(=O)NC[C@H](O)c1ccccc1,16.6
C[C@@H]1CCCCO[C@H](CN(C)C(=O)Nc2ccccc2)[C@@H](C)CN([C@H](C)CO)C(=O)c2cc(NC(=O)Cc3ccccc3)ccc2O1,10.1
O=C(CSc1ncnc2c1sc1ccccc12)NC1CCCCC1,36.4
CCC(C)NC(=O)c1cc(-c2cccc(OC)c2)no1 (configuration not stated),2.7
Clc1ccccc1/C=C/C=Nc1ccc(N2CCOCC2)cc1,128.5*
C=CCn1cc(/C=C2/NC(=O)N(c3ccccc3)C2=O)c2ccccc21,-8.3
Nc1cc(-c2ccccc2)nn1S(=O)(=O)c1ccccc1,8.6
CCOC(=O)CSc1nnc(-c2ccc(OC)cc2)n1-c1ccccc1C,8.9
C[C@H](CO)N1C[C@H](C)[C@H](CN(C)S(=O)(=O)c2cn(C)cn2)Oc2ncc(C#Cc3ccccc3)cc2C1=O,119.6*
Clc1ccccc1CSc1nc(NCC2CCCO2)c2ccccc2n1 (configuration not stated),21.5
Cc1oc2ccccc2c1CNC(N)=O,-1.8
C[C@H]1CN([C@@H](C)CO)C(=O)Cc2cc(NS(C)(=O)=O)ccc2O[C@H]1CN(C)Cc1ccccc1,-3.9
CS(=O)(=O)N1CCN(c2cccc(Cl)c2)CC1,9.4

# Bioassay records as filed in PubChem.
